The experiment relates to Trypanosoma brucei. As to the kind of experiment: Trypanosoma brucei 72 hour study. In kind it is functional, organism-based. Details: scale not given: in the data most compounds retested in dose-response had high values.

This is an account of results in ChEMBL document CHEMBL3988442, “University of Dundee, Small-Polar-MMV Screening Library” (2021).

The whole screen tested about 66,000 compounds, of which about 960 (1.5%) showed an effect of 50% or more. Many of the other results were omitted from the sample, so strong results are more common in it than they were.

Consider `Cl.O=C(NCCn1nc(C2CCNC2)c2cccnc21)C1CCC1` (configuration not stated), for which, where the note is “30.3 µM, […]”, the “Percent Effect” value is given as -2.901%.
Consider `Cc1cc(C)c2c(N3CCN(C(=O)N(C)C)CC3)ncnc2n1`, for which, where the note is “30 µM, 30.03 µM”, the “Percent Effect” value was -10.57%.
Consider `O=C(c1cccc(Cl)c1)C1CCCN(c2nnc(C3CCC3)o2)C1` (configuration not stated), for which the “Percent Effect” value (30 µM, 30.03 µM) is reported as 75.84%.
The same measure, in the same setting: in the case of `Cc1nnc(N2CCCC(C(=O)c3cccc(Cl)c3)C2)o1` (configuration not stated) it was -2.386%.
Still for that read-out and setting: in the case of `O=C(c1cccnc1)C1CCCN(c2nnc(C3CC3)o2)C1` (configuration not stated) it was -35.25%; in that of `NCCn1cc(C(=O)N2CCCCCC2c2ccco2)nn1` (configuration not stated), -18.67%.
Consider `Oc1cc(-c2nccs2)nc(C2CCN(Cc3cccs3)CC2)n1`, for which the “Percent Effect” value (30.3 µM, […]) was -16.93%.
As to `Oc1cc(C2CCCN(Cc3cccs3)C2)nc(-c2ccccn2)n1` (configuration not stated), the “Percent Effect” value (30.3 µM, […]) was determined as 100.2%.
In the case of `Oc1cc(C2CCCCN2Cc2cccs2)nc(-c2ccncc2)n1` (configuration not stated), under “30.3 µM, […]”, the “Percent Effect” value was -2.917%.
As for `Cn1ncc2ccc(C3CCCN(Cc4cccs4)C3)nc21` (configuration not stated), the “Percent Effect” value (30.3 µM, […]) is given as 11.55%.
For the compound `Oc1cc(C2CCCCN2Cc2ccsc2)nc(-c2ccncc2)n1` (configuration not stated), the “Percent Effect” value (30.3 µM, […]) was -12.11%.
Turning to `Oc1cc(C2CCCCN2Cc2cccs2)nc(-c2ccccn2)n1` (configuration not stated), the “Percent Effect” value (30.3 µM, […]) is on record as 99.61%.
Turning to `O=C(CCn1cc(Cl)cn1)Nc1ccc2c(c1)OCCO2`, the “Percent Effect” value (30 µM, 30.03 µM) is recorded as -17.81%.
Consider `CN(C)c1ccc(C(=O)N2CCCN(C3CCCCC3)CC2)cn1`, for which the “Percent Effect” value (30.3 µM, […]) is reported as -15.89%.
Turning to `Cc1ccc(Cc2cnc(C3CCNCC3)cn2)cc1.Cl`, the “Percent Effect” value (30.3 µM, […]) was -22.29%.
Turning to `O=S(=O)(NCC(c1ccsc1)N1CCCCCC1)c1cccs1` (configuration not stated), for the setting “30 µM, 30.03 µM”, the “Percent Effect” value is -20.18%.
Take `Oc1nc(N2CCOCC2)nc2c1CCN(Cc1ccc(F)cc1)CC2`: under “30.3 µM, […]”, the “Percent Effect” value is reported as 100.3%.
Turning to `Oc1nc(N2CCOCC2)nc2c1CCN(Cc1ccccc1)CC2`, the “Percent Effect” value (30.3 µM, […]) is reported as -21.1%.
Regarding `Oc1nc(N2CCOCC2)nc2c1CCN(Cc1cccc(F)c1)CC2`, the “Percent Effect” value (30.3 µM, […]) is recorded as -14.28%.
`CC(C)c1nc(CCN(C)c2nccc(N3CCCC(O)C3)n2)no1` (configuration not stated): the “Percent Effect” value (30.3 µM, […]) is given as 3.693%.
On to `Cc1oncc1C(=O)N1CC[C@H]2[C@H]1CCN2S(C)(=O)=O`, for which, for the setting “30.3 µM, […]”, the “Percent Effect” value was determined as 97.42%.
For the compound `Cc1oncc1C(=O)N1CC[C@H]2[C@@H]1CCC(=O)N2CC1CC1`, the “Percent Effect” value (30.3 µM, […]) is -43.42%.
The same measure, in the same setting: in the case of `Cc1cc(C(=O)N2CC[C@H]3[C@H]2CCN3S(C)(=O)=O)c(C)o1` it was -71.76%; in that of `Cc1cccc(CN2CCC3(CC2)CC(c2cccnc2)C(=O)N3C)n1.O=C(O)C(F)(F)F.O=C(O)C(F)(F)F` (configuration not stated), -33.95%.
`COCC(=O)N1CCC2(CC1)COCCN2Cc1ccc(F)cc1.O=C(O)C(F)(F)F`: the “Percent Effect” value (30 µM, 30.03 µM) is listed as 14.27%.
Turning to `Cc1nc(CC2CCN(Cc3ccc(CCC(C)(C)O)cc3)CC2)no1`, the “Percent Effect” value (30.3 µM, […]) was -0.2557%.
Turning to `Cc1noc2nc(C3CCN(CC4CCCCC4)CC3)cc(C(F)F)c12.Cl`, the “Percent Effect” value (30.3 µM, […]) worked out at 30.15%.
Consider `CCn1nc(C)c2ccn(CC(=O)NCCCOC)c(=O)c21`, for which the “Percent Effect” value (30 µM, 30.03 µM) came out at 9.008%.
`O=C(O)C(F)(F)F.O=C(c1ccccn1)N1C[C@H]2CCC[C@@]2(COCC2CCOCC2)C1`: the “Percent Effect” value (30 µM, 30.03 µM) is 14.59%.
For the compound `O=C(c1ccncn1)N1C[C@H]2CCC[C@@]2(COCC2CCOCC2)C1`, the “Percent Effect” value (30 µM, 30.03 µM) is listed as 54.31%.
Take `O=C(c1cccs1)N1C[C@H]2CCC[C@@]2(COCC2CCOCC2)C1`: the “Percent Effect” value (30 µM, 30.03 µM) was 13.05%.
Consider `Cc1ccsc1C(=O)N1CCCN(Cc2cscn2)CC1`, for which the “Percent Effect” value (10 µM) is -20.65%.
As for `CN(C)C(=O)[C@H]1CCS(=O)(=O)[C@@H]2CN(c3ncccn3)C[C@H]12`, under “30.3 µM, […]”, the “Percent Effect” value is reported as -0.441%.
Consider `COc1ccc(CC(=O)N2CCCN(c3ccc(C#N)cc3)CC2)cc1`, for which the “Percent Effect” value (30 µM, 30.03 µM) worked out at 55.65%.
On to `COc1ccnc(N2CCN(C(=O)Cc3ccc(C#N)cc3)CC2)n1`, for which, for the setting “30 µM, 30.03 µM”, the “Percent Effect” value worked out at 4.593%.
Consider `Cc1nc(CC(=O)N2CCCN(c3ccc(C#N)cc3)CC2)cs1`, for which, for the setting “30 µM, 30.03 µM”, the “Percent Effect” value was 7.071%.
In the case of `CN1C[C@]2(CC[C@@H](C(=O)N3CCOCC3)CC2)Oc2ccccc2C1=O`, where the note is “30.3 µM, […]”, the “Percent Effect” value is on record as -18.99%.
As for `Cc1ccc2[nH]c(C(=O)N3CCC4(CC3)C(=O)NCCN4C)nc2c1`, the “Percent Effect” value (30 µM, 30.03 µM) was determined as 74.91%.
Same read-out and setting: in the case of `CN1CCNC(=O)C12CCN(C(=O)c1ccc3[nH]c(=O)[nH]c3c1)CC2` it was 29.1%; in that of `Cc1ccc(C(=O)N2CCC3(CC2)C(=O)NCCN3C)cc1O`, -5.883%; in that of `Cn1cc(C(=O)NCc2cn3c(n2)CN(CC2CCCC2)CC3)cn1.O=C(O)C(F)(F)F.O=C(O)C(F)(F)F`, -33.28%.
With `Cc1nc(CO[C@@H]2CN(Cc3cccs3)[C@@H]3COC[C@@H]32)cs1.O=C(O)C(F)(F)F`, the “Percent Effect” value (30 µM, 30.03 µM) is recorded as -14.66%.
Regarding `Cc1cc(S(C)(=O)=O)c(C)c(S(=O)(=O)N2CCCC(C)C2)c1` (configuration not stated), the “Percent Effect” value (30 µM, 30.03 µM) worked out at 0.7387%.
Same read-out and setting: the value for `O=C(O)C(F)(F)F.O=C1COC2(CCN(CC3CC3)CC2)CN1c1cncnc1` was -12.06%.
For `CS(=O)(=O)CCC(=O)NC(Cc1ccccc1)C1CC1` (configuration not stated), under “30.3 µM, […]”, the “Percent Effect” value is 70.04%.
Take `Cc1c(NC(=O)CN(C)S(C)(=O)=O)cccc1OC1CCCC1`: the “Percent Effect” value (30 µM, 30.03 µM) is recorded as -55.36%.
The same measure, in the same setting: the value for `Cc1ccc(CC(NC(=O)CCS(C)(=O)=O)c2ccccn2)cc1` (configuration not stated) was -49.38%.
